Compound activity deposited in PubChem by National Center for Advancing Translational Sciences (NCATS).
This is a sample that favours compounds with a hit; in the whole collection about 21% have one here.
Pf growth 96h – P. falciparum growth inhibition at 96 hours; P. falciparum luciferase reporter growth, 96 h; Potency, µM (titrated, usually from 28.7 µM), without a hit: top-dose activity change, negative = inhibition, actives largely listed as inhibitors; 320,000 compounds, 6.9% hits; AID 504834; active = well fitted inhibition curve with a large enough effect; inconclusive = small, poorly fitted or top-dose-only effect, or another doubt; inactive = no such curve, though single readings can be large or run the other way; note: potency is the fitted concentration of half-maximal effect; % is set by controls: 0 for no effect and ±100 for the full control effect
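Two-generation exposure (96 h) targets delayed-death phenotype. Reporter parasites carrying integrated firefly luciferase, in red cells at 2% hematocrit and 0.05% parasitemia final, kept at 37 C, 5% CO2; luminescence loss indicates inhibition.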
NS1 inh – influenza NS1 inhibition; Potency, µM (highest dose often 46.1 µM), inactives show at the highest dose activity, positive = more growth; 270,000 compounds, 0.4% hits; AID 2326; note: potency is the fitted concentration of half-maximal effect; actives are rising curves; nearly all actives have a fitted effect of over 50% in size
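Compounds were scored for reversing the slow growth caused by influenza A NS1 in S. cerevisiae, measured by optical density at 600 nm. Assay medium contained 2% galactose at pH 6.0; NS1-free yeast of the same strain were the positive control.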
SARS PLP yeast – inhibitors of SARS-CoV papain-like protease in yeast; Potency, µM (top dose mostly 32.9 µM), inactives show at the highest dose activity, positive = growth rescue, most hits filed as activators; S. cerevisiae expressing SARS-CoV PLpro, growth rescue; AID 485353; 330,000 compounds, 0.19% hits; note: potency is the fitted concentration of half-maximal effect; 0% is about no effect; nearly all actives have a fitted effect of over 55% in size
Pf growth 48h – inhibits P. falciparum growth in the first generation, 48 h. AID 504832. Potency, µM (doses to about 28.7 µM), for the others: at the highest dose activity change, negative = inhibition, most hits filed as inhibitors. P. falciparum luciferase growth in erythrocytes, 48 h. 310,000 compounds, 5.9% hits; active = well fitted inhibition curve with a large enough effect; inconclusive = small, poorly fitted or top-dose-only effect, or another doubt; inactive = no such curve, though single readings can be large or run the other way; note: potency is the fitted concentration of half-maximal effect; % is set by controls: 0 for no effect and ±100 for the full control effect
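Parasite viability was followed by luminescence of a genomically integrated firefly luciferase. Cultures held 0.1% parasitemia at 2% hematocrit (final), incubated under 5% CO2 at 37 C.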
CHX counter – counter-screen for Shiga toxin inhibitors: cycloheximide protein synthesis inhibition; cell reporter, cycloheximide protein synthesis inhibition counterscreen; max response, %; 300,000 compounds, 12% hits; AID 2314; in the data active = max response mostly above about 13%, no sharp cut-off; inactive = mostly below about 14%; note: read at 38.3 µM for the half of the compounds with a filed dose; 0% is about no effect
Shiga inhibitor – inhibitors of Shiga toxin in Vero cells | Vero cells, Shiga toxin protein synthesis inhibition reporter | inhibition, % at 38.7 µM | 290,000 compounds, 9.2% hits | AID 2315; in the data active = inhibition mostly above about 28%, no sharp cut-off; inactive = mostly below about 43%; note: 0% is about no effect
Starred values were filed as active, the others as inactive. Unless noted, calls come from the whole dose curve.

What do the screens show for `COc1cccc(/C=N/NC(=O)CNC(=O)COc2cccc(C)c2)c1O`?
Pf growth 96h: 46%; NS1 inh: -2%; SARS PLP yeast: 4%; Pf growth 48h: 2.9µM*; CHX counter: -1; Shiga inhibitor: 14

How did CCc1ncnc2cc(OC)c(OC)cc12 do in these assays?
Pf growth 96h: inconclusive; Pf growth 48h: 3%

What do the screens show for `COc1ccc(-c2csc(-n3ncc(-c4cccs4)c3N)n2)cc1`?
Pf growth 96h: inconclusive; NS1 inh: 10%; SARS PLP yeast: 0%; Pf growth 48h: 7%; CHX counter: 4; Shiga inhibitor: 31

Results for CCCC(=O)Nc1nc(-c2ccccc2)c(CC)s1 ?
Pf growth 96h: 4%; NS1 inh: -32%; SARS PLP yeast: -1%; Pf growth 48h: -8%; CHX counter: -5; Shiga inhibitor: 1

What do the screens show for `CCCCNC(=O)c1ccc2c(c1)ncn2C1CCCC1`?
Pf growth 96h: inconclusive; NS1 inh: -4%; SARS PLP yeast: 13%; CHX counter: 34*; Shiga inhibitor: 65

Results for Cc1ccc(S(=O)(=O)NCCC(=O)N2CCC(C)CC2)cc1 ?
Pf growth 96h: -9%; SARS PLP yeast: 7%; Pf growth 48h: 1%

How did O=C(NNC(=O)C1CC=CCC1)c1ccccc1Br (stereo not given) do in these assays?
Pf growth 96h: inconclusive; NS1 inh: 14%; SARS PLP yeast: -3%; Pf growth 48h: 26%; CHX counter: active; Shiga inhibitor: 17

Results for Cc1cc(S(=O)(=O)Nc2nc(CN3CCOCC3)nc3sc4c(c23)CCCC4)ccc1F ?
Pf growth 96h: inconclusive; NS1 inh: 1%; SARS PLP yeast: -13%; CHX counter: -3; Shiga inhibitor: -8

Results for C=CCNC(=O)c1ccccc1NC(=O)c1ccc(Cl)c(S(=O)(=O)Nc2ccccc2)c1 ?
Pf growth 96h: inconclusive; NS1 inh: 11%; SARS PLP yeast: 5%; Pf growth 48h: inconclusive; CHX counter: -1; Shiga inhibitor: 15

How did CC(C)C[C@@H]1NC(=O)[C@H](Cc2ccccc2)N(C)C(=O)[C@H](C)NC(=O)c2ccccc2NC(=O)[C@H](Cc2ccc(O)cc2)N(C)C1=O do in these assays?
Pf growth 96h: inconclusive; NS1 inh: 14%; SARS PLP yeast: 1%; Pf growth 48h: 3.7µM*; CHX counter: -7; Shiga inhibitor: 4

How did CSc1sccc1/C=N/NC(=O)c1ccncc1 do in these assays?
Pf growth 96h: -17%; NS1 inh: 0%; SARS PLP yeast: 1%; Pf growth 48h: 27%; CHX counter: 17; Shiga inhibitor: active

What do the screens show for `Cc1ccc([N+](=O)[O-])cc1NC(=S)NC(=O)C(C)(C)C`?
Pf growth 96h: -4%; NS1 inh: -3%; SARS PLP yeast: -9%; Pf growth 48h: 17%; CHX counter: 14*; Shiga inhibitor: 34

What do the screens show for `Cc1ccc(NC(=O)CN2C(=O)NC(Cc3c[nH]c4ccccc34)C2=O)cc1S(=O)(=O)N1CCCCC1` (stereo not given)?
Pf growth 96h: inconclusive; NS1 inh: 14%; SARS PLP yeast: 20%; Pf growth 48h: -12%; CHX counter: -3; Shiga inhibitor: -11

What do the screens show for `O=C(CN1CCOCC1)N/N=C/c1cccc2ccccc12`?
Pf growth 96h: 13%; NS1 inh: 11%; SARS PLP yeast: 6%; Pf growth 48h: 19%; CHX counter: -3; Shiga inhibitor: -6

What do the screens show for `CNc1ccc(Cl)nn1`?
Pf growth 96h: inconclusive; SARS PLP yeast: 1%; Pf growth 48h: 2%; CHX counter: 1; Shiga inhibitor: -4

Results for Cc1ccc(N=Nc2c(N)n[nH]c2N)cc1 ?
Pf growth 96h: -66%; NS1 inh: 9%; SARS PLP yeast: -2%; Pf growth 48h: 91%; CHX counter: 41*; Shiga inhibitor: 49*

How did Cc1cc(/C=N/NC(=O)c2ccccn2)c(C)n1-c1cccc([N+](=O)[O-])c1 do in these assays?
Pf growth 96h: 4.7µM*; SARS PLP yeast: 1%; Pf growth 48h: -6%; CHX counter: 50*; Shiga inhibitor: 90*

How did CN(O)/C=c1/ccc2c(n1)C(=O)C=CC=2 do in these assays?
Pf growth 96h: 12µM*; NS1 inh: -36%; SARS PLP yeast: -85%; Pf growth 48h: 8.3µM*; CHX counter: -4; Shiga inhibitor: 5

How did CC(C)(C)NC(=S)NC(=O)C12CC3CCC(CC(C3)C1)C2 do in these assays?
Pf growth 96h: 0%; NS1 inh: -10%; SARS PLP yeast: -12%; Pf growth 48h: 10µM*; CHX counter: -3; Shiga inhibitor: -9
